Assay results taken from article PMC5540273 (PLoS ONE, 2017).

System: T1, p38-gamma
T1 construct: gene MAPK12
Settings: concentration: 1 μM, replicates: in singlicate; n = 1
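Also: KINOMEscan kinase panel screen.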

SMILES | %Inh
Nc1cccc(-c2ccc3c(N)n[nH]c3c2)n1 [GSK2192730] | 0%
COc1ccc(CSc2nnc(-c3ccc4c(c3)CCO4)o2)cc1 | 0%
Fc1ccc(-c2nc3n(c2-c2ccncc2)CCS3)cc1 [GI98581] | 0%
CS(=O)(=O)CCNCc1nc(-c2ccc3ncnc(Nc4ccc(OCc5ccccc5)c(Cl)c4)c3c2)cs1.Cl [GW582764] | 0%
CNC(=O)c1ccc(C)c(-n2c(C)cc(OCc3ccc(F)cc3F)c(Br)c2=O)c1 | 0%
O=c1cc(N2CCOCC2)nc2n(Cc3cccc(Cl)c3Cl)c3ccccc3n12 [GSK2299009] | 30%
CC(=O)c1c(C)c2cnc(Nc3ccn(C)n3)nc2n(C2CCCC2)c1=O | 0%
CC[C@@H]1CO[C@H](C(=O)Nc2ccccc2)CN1c1cc(-c2ccc3c(N)n[nH]c3c2)nc(NC)n1 [GSK2376236] | 0%
CCn1c(-c2ccccc2)nc2cnccc21 [SB-733416] | 0%
O=C(Nc1n[nH]c2nc(-c3ccco3)c(Br)cc12)C1CCN(Cc2ccccc2)C1.O=C(O)[C@H](O)[C@@H](O)C(=O)O (centres unmarked) [SB-742034] | 20%
COc1ccc(Nc2nccc(-c3ccc(NC(=O)c4cc5cc(F)ccc5[nH]4)cc3)n2)cc1 [GSK1229496] | 1%
Nc1nccc(-c2c(-c3ccc(F)cc3)ncn2C2CCN(Cc3ccccc3)CC2)n1 [SB-219980] | 0%
Cc1ccccc1Cn1ccn2c(=O)cc(N3CCOCC3)nc12 [GSK2269905] | 0%
COc1ccc(Nc2nccc(N3CCC(NC(=O)C(C)c4ccc(Cl)cc4)C3)n2)cc1 (centres unmarked) [GSK1379735] | 22%
CC(=O)c1cccc(NC(=O)NC2CCN(c3ccnc(Nc4ccc(F)cc4)n3)C2)c1 (centres unmarked) [GSK1379710] | 3%
COc1cccc(C2=C(Nc3cc(Cl)c(O)c(Cl)c3)C(=O)NC2=O)c1 [SB-390767] | 0%
Cc1nccc(-c2c(-c3ccc(F)cc3)ncn2CCCN2CCOCC2)n1.Cl [SB-282975] | 26%
Cn1cncc1-c1cc2c(Nc3ccc(OCc4ccccc4)cc3)ncnc2cn1 [GW281179] | 0%
Cc1cccc2c(-c3ccncn3)c(-c3ccc(F)cc3)nn12 [GW515532] | 20%
Cl.Cl.Cl.N#Cc1ccc(CCNc2nccc(-c3cccc(CN4CCNCC4)c3)n2)cc1 [GSK2137462] | 27%
CNc1nc(-c2ccc3c(N)n[nH]c3c2)cc(N2C[C@@H](C(=O)Nc3ccccc3)CC[C@H]2C)n1 [GSK2298859] | 0%
CCCCc1nn2ncccc2c1-c1ccnc(NC2CC2)n1 [GW684374] | 0%
CCn1c(-c2c(N)noc2C)nc2cnccc21 [SB-737856] | 0%
